# Measured values reported in PubChem BioAssay.
# Values without a mark were called inactive.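 Rule for the calls: active = inhibition at or above 50% relative to wild type and mutant plate controls; inactive = inhibition below 50%.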
# Experiment: loss of swimming-algae plug formation – whole organism, Chlamydomonas reinhardtii, WT vs cilia-less mutant, absorbance, 96-well, primary screen (AID 463189);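 note: 0% = wild type cc124 cells in DMSO and 100% = ciliumless bld1 mutant cells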
# Conditions: Chlamydomonas reinhardtii gravitaxis, OD600 absorbance, 2 days; at 10 µM; active compounds read high
row,Compound,inhibition [%]
1,COc1ccccc1N1CCN(CCN(C(=O)c2ccc(F)cc2)c2ccccn2)CC1,0.605
2,O=NN(CCCl)C(=O)NCCCl,6.33
3,OCC1NCC(O)C(O)C1O (stereo not given),-0.461
4,NCCc1cnc[nH]1,2.56
5,Oc1ccc(C2CNCc3sccc32)cc1O (stereo not given),10.1
6,Oc1cc(O)c2c(c1)O[C@H](c1ccc(O)c(O)c1)[C@@H](O)C2,2.87
7,N=c1ccn2c(n1)OC1[C@@H](O)[C@@H](CO)O[C@H]12 (stereo not given in full),-5.06
8,O=c1[nH]c(=O)c2nc3ccccc3nc2[nH]1,-4.43
9,CC(C)[C@@H](CO)Nc1nc(Nc2cccc(Cl)c2)c2ncn(C(C)C)c2n1,-2.67
10,OC[C@H]1O[C@@H](n2cnc3c(NCCc4ccccc4)ncnc32)C(O)[C@H]1O (stereo not given in full),-17
11,CCCCCCC/C=C\CCCCCCCCC(=O)O,9.07
12,CC(C(=O)O)c1cccc(C(=O)c2ccccc2)c1 (stereo not given),-4.65
13,CCCCC#Cc1nc(N)c2ncn([C@@H]3O[C@H](C(=O)NCC)[C@@H](O)[C@H]3O)c2n1,-3.94
14,CN(C)CCC(c1ccc(Cl)cc1)c1ccccn1 (stereo not given),9.56
15,Cc1cc(C)c(/C=C2\C(=O)Nc3ccccc32)[nH]1,25.9
16,CC1CN(S(=O)(=O)c2cccc3cnccc23)CCN1 (stereo not given),5.73
17,NC(=O)c1ncn([C@@H]2O[C@H](CO)[C@@H](O)[C@H]2O)c1O,13.2
18,NC(N)=NC(=O)c1nc(Cl)c(N2CCCCCC2)nc1N,-1.07
19,O=C(CCCN1CCC(O)(c2cccc(C(F)(F)F)c2)CC1)c1ccc(F)cc1,40.6
20,O=C1N=C(O)CN1/N=C/c1ccc(-c2ccc([N+](=O)[O-])cc2)o1,4.87

row,Compound,inhibition [%]
1,OC[C@H]1O[C@@H](n2cnc3c(N[C@H]4CC5CCC4C5)ncnc32)[C@H](O)[C@@H]1O (stereo not given in full),2.84
2,CN(C)CCN(Cc1cccs1)c1ccccn1,2.59
3,C[N+]1(CCCCC[N+]2(C)CCCC2)CCCC1,-4.7
4,NCCSSCCN,6.01
5,COc1ccccc1N1CCN(CCN2C(=O)CC3(CCCC3)CC2=O)CC1,-4.14
6,CC1(C)CCC(NC(=O)[C@@H](N)CCC(=O)O)CC1,2.89
7,Cn1c(=O)c2[nH]c(-c3ccc(S(=O)(=O)O)cc3)nc2n(C)c1=O,-2.33
8,O=C(O)c1cc2cc(Cc3cccnc3)ccc2o1,-4.17
9,NCC(O)C1CCCCCCC1 (stereo not given),2.73
10,COc1cc2ncnc(Nc3cccc(Cl)c3)c2cc1OC,-7.15
11,C[C@]12CC[C@@H]3c4ccc(O)cc4CC[C@H]3[C@@H]1CC[C@@H]2O,5.14
12,CNc1ncnc2c1ncn2[C@H]1C[C@H](OP(=O)(O)O)[C@@H](COP(=O)(O)O)O1,1.24
13,COc1ccccc1NC(=O)Nc1nc(-c2cccnc2)nc2ccccc12,-0.831
14,CC(N)=NCCC[C@H](N)C(=O)O,5.15
15,O=c1c(O)c(-c2cc(O)c(O)c(O)c2)oc2cc(O)cc(O)c12,9.46
16,CNCCC(Oc1ccccc1C)c1ccccc1 (stereo not given),10.9
17,N[C@@H](CC(=O)O)C(=O)O,4.32
18,CC(N)(Cc1ccc(O)c(O)c1)C(=O)O (stereo not given),6.85
19,O=C(c1ccccc1)c1ccc2n1CCC2C(=O)O (stereo not given),-6.13
20,CCN(CC)CCCCCCCCOC(=O)c1cc(OC)c(OC)c(OC)c1,24.5
